“And” between values parts separate entries of the source, which are not always exact repeats. Equal entries are not always repeated. Compounds without any hit were thinned out: in the full panel of roughly 83,000, 20% have a hit.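 48-hour exposure, single concentration, 96-well plates; percent growth endpoint where 0 means no net growth. Active: below 10.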 The source made the active and inactive calls.
Legend:
Experiment in all cases: NCI-60 one-dose screen, 48 h (100 = growth as untreated, 0 = no growth, -100 = all killed)
Conditions in all cases: 10 µM unless noted
[1] = system: NCI-H23 lung
[2] = system: NCI-H226 lung
[3] = system: NCI-H322M lung
[4] = system: HOP-62 NSCLC
[5] = system: NCI-H460 lung
[6] = system: HOP-92 NSCLC
[7] = system: NCI-H522 lung
[8] = system: A549/ATCC NSCLC
[9] = system: 786-0 renal
[10] = system: COLO 205 colon

Row | Compound | growth [1] | growth [2] | growth [3] | growth [4] | growth [5] | growth [6] | growth [7] | growth [8] | growth [9] | growth [10]
1 | CC(C)(C(=O)c1cccnc1)c1cccnc1 | 107% (inactive) and 133% (inactive) | 96.6% (inactive) and 89.7% (inactive) | 92% (inactive) and 103% (inactive) | 109% (inactive) and 103% (inactive) | 103% (inactive) and 101% (inactive) | 89.3% (inactive) | 93.5% (inactive) and 100% (inactive) | 86.5% (inactive) and 108% (inactive) | 103% (inactive) and 99.5% (inactive) | 113% (inactive) and 117% (inactive)
2 | Cc1nc2c(=O)[nH]c(=S)[nH]c2[nH]c1=O | 108% (inactive) and 101% (inactive) | 100% (inactive) and 104% (inactive) | 98% (inactive) and 111% (inactive) | 108% (inactive) and 99.1% (inactive) | 106% (inactive) and 110% (inactive) | 111% (inactive) | 105% (inactive) and 100% (inactive) | 103% (inactive) and 105% (inactive) | 112% (inactive) and 107% (inactive) | 108% (inactive) and 115% (inactive)
3 | Cc1cc(Cl)nc(Nc2ccccc2)n1 | 95.9% (inactive) | 91.2% (inactive) | 92% (inactive) | 62.9% (inactive) | 103% (inactive) | 91.2% (inactive) | 91% (inactive) | 104% (inactive) | 93.8% (inactive) | 114% (inactive)
4 | CC1=CC(=O)C=CC1=Nc1ccc(N(C)C)cc1 | 87% (inactive) and -21.1% (active) | 95.6% (inactive) and 70.4% (inactive) | 99.2% (inactive) and 88.2% (inactive) | 92.4% (inactive) and 72% (inactive) | 103% (inactive) and 70.1% (inactive) | 81.2% (inactive) and 7.79% (active) | 29.9% (inactive) | 101% (inactive) and 58.7% (inactive) | 95.2% (inactive) and 76% (inactive) | 71.1% (inactive) and -30.2% (active)
5 | Nc1nc(-c2ccccn2)cc(-c2cc(-c3ccccn3)nc(N)n2)n1 | 103% (inactive) | 96.1% (inactive) | 94.3% (inactive) | 119% (inactive) | 134% (inactive) | 103% (inactive) | 107% (inactive) | 117% (inactive) | 112% (inactive) | 118% (inactive)
6 | O=[N+]([O-])c1ccc(N/N=C/C2CCCCCC2)c([N+](=O)[O-])c1 | 99.9% (inactive) | 101% (inactive) | 78.8% (inactive) | 97% (inactive) | 94.6% (inactive) | 82.6% (inactive) | 78.5% (inactive) | 79.9% (inactive) | 96.7% (inactive) | 94.6% (inactive)
7 | O=C(Nc1ccccc1)OCC(CN1CCCCC1)OC(=O)Nc1ccccc1 (configuration not stated) | 78.4% (inactive) and 103% (inactive) | 96.6% (inactive) and 89.9% (inactive) | 81% (inactive) and 92.2% (inactive) | 83.6% (inactive) and 110% (inactive) | 106% (inactive) and 105% (inactive) | 76.4% (inactive) | 103% (inactive) | 94.1% (inactive) and 94.4% (inactive) | 64% (inactive) and 101% (inactive) | 98% (inactive)
8 | O=c1[nH]nnc2cc(Cl)ccc12 | 94.4% (inactive) and 92.2% (inactive) | 104% (inactive) and 93.2% (inactive) | 110% (inactive) and 115% (inactive) | 105% (inactive) and 89.1% (inactive) | 114% (inactive) and 101% (inactive) | 109% (inactive) | 103% (inactive) and 106% (inactive) | 101% (inactive) | 117% (inactive) and 94.5% (inactive) | 112% (inactive) and 117% (inactive)
9 | O=C1c2cccnc2-c2ncccc21 | 105% [100 µM] (inactive) | 90% [100 µM] (inactive) | 101% [100 µM] (inactive) | 96.9% [100 µM] (inactive) | 111% [100 µM] (inactive) | 96.7% [100 µM] (inactive) | 104% [100 µM] (inactive) | 97.7% [100 µM] (inactive) | 93.1% [100 µM] (inactive) | 123% [100 µM] (inactive)
10 | CC(C)(C)OC(=O)CC1(O)CCCCC1 | 101% (inactive) | 93.7% (inactive) | 111% (inactive) | 114% (inactive) | 103% (inactive) | 86.1% (inactive) | 102% (inactive) | 109% (inactive) | 101% (inactive) | 109% (inactive)
11 | COc1cc(Cl)ccc1C | 90.3% (inactive) | 98.3% (inactive) | 85.6% (inactive) | 99.5% (inactive) | 34% (inactive) | 99.3% (inactive) | 57% (inactive) | 84.5% (inactive) | 100% (inactive) | 94.1% (inactive)
12 | COC(=O)c1nc(=S)[nH]c(C(=O)OC)c1C(=O)c1ccc(OC)cc1 | 97.4% (inactive) | 90.7% (inactive) | 104% (inactive) | 123% (inactive) | 114% (inactive) | 95.9% (inactive) | 101% (inactive) | 118% (inactive) | 113% (inactive) | 117% (inactive)
13 | COC(=O)c1cc(C(=O)OC)cc([N+](=O)[O-])c1 | 105% (inactive) | 108% (inactive) | 117% (inactive) | 94.8% (inactive) | 113% (inactive) | 105% (inactive) | 90.6% (inactive) | 87.7% (inactive) | 92.9% (inactive) | 101% (inactive)
14 | CCN(CC)CCNC(=O)c1ccc(NCN2C(=O)NC(c3ccccc3)(c3ccccc3)C2=O)cc1 | 97.1% (inactive) and 103% (inactive) | 95.6% (inactive) and 100% (inactive) | 112% (inactive) and 106% (inactive) | 116% (inactive) and 99.7% (inactive) | 101% (inactive) and 114% (inactive) | 86.2% (inactive) and 105% (inactive) | 108% (inactive) and 106% (inactive) | 95.3% (inactive) and 107% (inactive) | 101% (inactive) and 115% (inactive) | 124% (inactive) and 103% (inactive)
15 | CCOC(=O)C(N)Cc1cc(I)c(O)c(I)c1 (configuration not stated) | 99.5% (inactive) and 102% (inactive) | 91.6% (inactive) and 96.6% (inactive) | 113% (inactive) and 106% (inactive) | 106% (inactive) and 113% (inactive) | 109% (inactive) and 115% (inactive) | 102% (inactive) and -3.49% (active) | 108% (inactive) and 90.7% (inactive) | 107% (inactive) and 101% (inactive) | 99.7% (inactive) and 105% (inactive) | 108% (inactive) and 110% (inactive)
16 | CC(O)CCNC(c1ccccc1)C(O)c1ccccc1 (configuration not stated) | 105% (inactive) | 111% (inactive) | 112% (inactive) | 104% (inactive) | 106% (inactive) | 86% (inactive) | 89.8% (inactive) | 117% (inactive) | 97.9% (inactive) | 117% (inactive)
17 | S=c1nn[nH]n1C1CCCCC1 | 111% (inactive) | 102% (inactive) | 102% (inactive) | 126% (inactive) | 95.7% (inactive) | 93.2% (inactive) | 117% (inactive) |  | 99.7% (inactive) | 123% (inactive)
18 | O=P(O)(O)OC1C(OP(=O)(O)O)C(OP(=O)(O)O)C(OP(=O)(O)O)C(OP(=O)(O)O)C1OP(=O)(O)O.[Cu+2] (configuration not stated) | 93.3% (inactive) | 98.8% (inactive) | 106% (inactive) | 114% (inactive) | 84.2% (inactive) | 106% (inactive) | 101% (inactive) |  | 114% (inactive) | 111% (inactive)
19 | Nc1ccc2ccc(NS(=O)(=O)N3CCCCC3)cc2c1 | 43.8% (inactive) | 15.2% (inactive) | 50.9% (inactive) | 35.4% (inactive) | 7.56% (active) | 68% (inactive) | 47.5% (inactive) | 39.3% (inactive) | 30.7% (inactive) | -40.9% (active)
20 | N=C(N)N1CCc2ccccc2C1 | 87.2% (inactive) and 106% (inactive) | 97.6% (inactive) and 108% (inactive) | 98.6% (inactive) and 116% (inactive) | 93.1% (inactive) and 96.8% (inactive) | 103% (inactive) and 95.5% (inactive) | 156% (inactive) | 83.9% (inactive) and 118% (inactive) | 81.9% (inactive) and 96.9% (inactive) | 87.5% (inactive) and 112% (inactive) | 100% (inactive) and 106% (inactive)
21 | CCCCCCCCCCCCCCCCC(=O)O | 97.6% (inactive) | 101% (inactive) | 98% (inactive) | 104% (inactive) | 108% (inactive) | 110% (inactive) | 102% (inactive) |  | 97.7% (inactive) | 114% (inactive)

— PubChem BioAssay (NCI)
